# Values joined by “and” are separate entries in the source; they are usually repeats but may differ in a detail not shown here. Equal entries are not always repeated. Records with an inconclusive call do not appear. Entries that show only a call come without a potency. More than one record can exist for a structure, and the calls need not agree. Active and inactive are the calls of the source. Unless noted, calls come from the whole dose curve; as a rule, active = well fitted curve in the direction sought with a large enough effect in the repeat runs; inconclusive = weak or mixed curves; inactive = no such curve, though single readings can be large; an effect the other way counts as inactive or inconclusive.
# Experiments:
# [1] = qHTS assay to identify small molecule antagonists of the glucocorticoid receptor (GR) signaling pathway - cell viability counter screen (AID 720693); note: nearly all actives have a fitted effect of over 55% in size; note: potency is the fitted concentration of half-maximal effect
# [2] = qHTS assay for identifying genotoxic compounds that show differential cytotoxicity against isogenic chicken DT40 cell lines with known DNA damage response pathways - wild type cell line (AID 743012); note: nearly all actives have a fitted effect of over 60% in size; note: potency is the fitted concentration of half-maximal effect
# Summary of the method: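 300 wt DT40 cells/well; cpd (DMSO) pintool-transferred after ~0.5 h at 37 C/5% CO2; 40 h incubation; CellTiter-Glo added, 30 min RT; luminescence read.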
# [3] = qHTS assay for identifying genotoxic compounds that show differential cytotoxicity against isogenic chicken DT40 cell lines with known DNA damage response pathways - Rev3 mutant cell line (AID 743014); note: nearly all actives have a fitted effect of over 55% in size; note: potency is the fitted concentration of half-maximal effect
# [4] = qHTS assay to identify small molecule antagonists of the androgen receptor (AR) signaling pathway - cell viability counter screen (AID 743033; note: nearly all actives have a fitted effect of over 45% in size; note: potency is the fitted concentration of half-maximal effect)
# [5] = qHTS assay to identify small molecule antagonists of the androgen receptor (AR) signaling pathway using the MDA cell line - cell viability counter screen (AID 743041; note: nearly all actives have a fitted effect of over 45% in size)
# Summary of the method: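 qHTS viability read-out; MDA-kb2 AR-luc; R1881-stimulated; 16 h exposure at 37C, 0% CO2; CellTiter-Fluor, 30 min; fluorescence intensity.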
# [6] = target: Androgen receptor (Homo sapiens) (UniProt P10275); test: qHTS assay to identify small molecule antagonists of the androgen receptor (AR) signaling pathway (AID 743035; active = well fitted inhibition curve with a large enough effect in the signal ratio in the repeat runs, not every such curve was filed as active; the % refers to the signal ratio; note: potency is the fitted concentration of half-maximal effect)
# Summary of the method: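 In this cell-based reporter screen, compounds were tested in concentration series against R1881-activated HEK293 cells expressing beta-lactamase under UAS control; after 16 h at 37C, FRET substrate was added and fluorescence read 2 h later.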
# [7] = target: Androgen receptor (Homo sapiens) (UniProt P10275); test: qHTS assay to identify small molecule agonists of the androgen receptor (AR) signaling pathway (AID 743036; active = well fitted activation curve with a large enough effect in the signal ratio in the repeat runs, with a control signal flat, not every such curve was filed as active; the % refers to the signal ratio)
# Summary of the method: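 AR-UAS-bla HEK293 cells, plated 4 h before dosing, were treated with compound for 16 h at 37C. beta-Lactamase reporter read after 2 h with LiveBLAzer B/G FRET substrate at room temperature.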
# [8] = target: Androgen receptor (Homo sapiens) (UniProt P10275); test: qHTS assay to identify small molecule agonists of the androgen receptor (AR) signaling pathway using the MDA cell line (AID 743040; note: nearly all actives have a fitted effect of over 20% in size); conditions: MDA-kb2 AR-luc cells, MMTV luciferase, 16 h, stronger effect = higher value
# Summary of the method: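 Agonist activity is measured as luciferase luminescence in human MDA-kb2 cells whose MMTV reporter responds to both AR and GR. Compounds in DMSO incubate 16 h at 37C, 0% CO2, and ONE-Glo is read after 30 min.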
# [9] = target: Androgen receptor (Homo sapiens) (UniProt P10275); test: qHTS assay to identify small molecule antagonists of the androgen receptor (AR) signaling pathway using the MDA cell line (AID 743042; note: nearly all actives have a fitted effect of over 55% in size; note: potency is the fitted concentration of half-maximal effect)
# Summary of the method: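 MDA-kb2 cells (human breast carcinoma, stably carrying an MMTV-luciferase reporter responsive to AR and GR) were plated at 3,000 cells/well and preincubated 5 hr at 37C, then given compound plus R1881 agonist for 16 h. ONE-Glo luminescence was read.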
# [10] = qHTS assay for identifying genotoxic compounds that show differential cytotoxicity against isogenic chicken DT40 cell lines with known DNA damage response pathways - Rad54/Ku70 mutant cell line (AID 743015); note: nearly all actives have a fitted effect of over 60% in size; note: potency is the fitted concentration of half-maximal effect
# Chain of Androgen receptor (Homo sapiens) (P10275 whole entry, looked up): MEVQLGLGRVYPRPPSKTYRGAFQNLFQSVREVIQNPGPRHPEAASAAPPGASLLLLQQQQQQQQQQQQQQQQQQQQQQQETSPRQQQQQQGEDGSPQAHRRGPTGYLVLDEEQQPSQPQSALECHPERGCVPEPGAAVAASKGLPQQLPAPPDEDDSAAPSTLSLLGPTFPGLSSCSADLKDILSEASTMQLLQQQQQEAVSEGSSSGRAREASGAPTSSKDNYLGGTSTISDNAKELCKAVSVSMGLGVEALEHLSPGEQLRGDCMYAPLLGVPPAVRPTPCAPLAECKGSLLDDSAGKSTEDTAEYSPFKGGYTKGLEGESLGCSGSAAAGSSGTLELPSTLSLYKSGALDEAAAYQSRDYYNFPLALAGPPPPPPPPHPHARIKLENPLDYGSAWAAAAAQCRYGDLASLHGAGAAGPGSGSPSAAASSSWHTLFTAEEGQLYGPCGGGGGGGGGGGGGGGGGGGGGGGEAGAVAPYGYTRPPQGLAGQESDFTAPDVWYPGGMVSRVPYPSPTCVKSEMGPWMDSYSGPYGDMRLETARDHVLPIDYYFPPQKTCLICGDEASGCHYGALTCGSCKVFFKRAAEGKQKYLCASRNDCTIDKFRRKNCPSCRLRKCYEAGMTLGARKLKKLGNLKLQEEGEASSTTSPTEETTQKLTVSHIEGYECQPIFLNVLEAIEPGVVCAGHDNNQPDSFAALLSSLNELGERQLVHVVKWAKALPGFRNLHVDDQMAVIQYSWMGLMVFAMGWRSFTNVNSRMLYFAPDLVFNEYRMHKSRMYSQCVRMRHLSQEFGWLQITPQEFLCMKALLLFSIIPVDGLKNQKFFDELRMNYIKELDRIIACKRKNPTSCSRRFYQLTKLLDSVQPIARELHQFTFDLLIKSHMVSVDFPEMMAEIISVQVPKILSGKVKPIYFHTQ
compound,measurement,setting,value
COP(=O)(NC(C)=O)SC (stereo not given),Potency,[1],inactive
same,Potency,[2],inactive and 68.6 µM (active)
same,Potency,[3],inactive and 27.3 µM (active)
same,Potency,[4],inactive
same,Potency,[5],inactive
C=CC(Cl)CCl (stereo not given),Potency,[1],inactive
same,Potency,[3],inactive
same,Potency,[4],inactive
same,Potency,[6],inactive
same,Potency,[7],inactive
same,activity change,[8]; at 95 µM (top of the series),-0.5% (inactive) and 0.488% (inactive)
same,Potency,[9],inactive
CC1(C)Cc2cccc(O)c2O1,Potency,[1],inactive
same,Potency,[3],inactive
same,Potency,[4],inactive
same,Potency,[5],inactive
CN(C)c1nc(=O)n(C2CCCCC2)c(=O)n1C,Potency,[1],inactive
same,Potency,[3],inactive
same,Potency,[4],inactive
CC(C)(O)C#N,Potency,[1],inactive
same,Potency,[3],inactive
same,Potency,[10],inactive
same,Potency,[4],inactive
same,Potency,[5],inactive
NN=C(N)N,Potency,[1],inactive
same,Potency,[4],inactive
same,Potency,[5],inactive
ClC(Cl)(Cl)Br,Potency,[1],inactive
same,Potency,[3],inactive
same,Potency,[4],inactive
same,Potency,[5],inactive
CCCCCCCCCc1ccc(O)cc1,Potency,[10],30.9 µM (active)
N#CCCCCC#N,Potency,[1],inactive
same,Potency,[3],inactive
same,Potency,[4],inactive
N#CC(c1ccccc1)c1ccccc1,Potency,[1],inactive
same,Potency,[3],inactive
same,Potency,[4],inactive
same,Potency,[5],inactive
CCOP(=S)(OCC)SCn1c(=O)oc2cc(Cl)ccc21,Potency,[1],inactive
same,Potency,[3],32.9 µM (active) and 27.3 µM (active)
same,Potency,[10],46.4 µM (active) and 30.6 µM (active)
same,Potency,[4],inactive
same,Potency,[5],inactive
OCCOCCO,Potency,[1],inactive
same,Potency,[3],inactive
same,Potency,[4],inactive
CCC/C=N/O,Potency,[1],inactive
same,Potency,[3],inactive
same,Potency,[4],inactive
same,Potency,[5],inactive
CCOP(=O)(OCC)OCC,Potency,[1],inactive
same,Potency,[3],inactive
same,Potency,[4],inactive
Oc1ccc(Cl)cc1Cc1ccccc1,Potency,[2],21.1 µM (active) and 6.19 µM (active)
same,Potency,[3],26.6 µM (active) and 54.5 µM (active) and 21.3 µM (active)
same,Potency,[4],inactive and 38.9 µM (active) and 39.4 µM (active)
same,Potency,[6],19.5 µM (active)
same,activity change,[8]; at 70.3 µM (top of the series),-0.884% (inactive) and -9.7% (inactive)
same,activity change,[8]; at 95 µM (top of the series),-7.19% (inactive)
same,Potency,[5],inactive
same,Potency,[9],inactive and 54.5 µM (active)
O=[N+]([O-])c1ccc(Cl)c([N+](=O)[O-])c1,Potency,[1],19.8 µM (active)
same,Potency,[3],1.75 µM (active) and 2.17 µM (active)
same,Potency,[10],1.24 µM (active) and 1.93 µM (active)
same,Potency,[4],11.1 µM (active) and 17.4 µM (active)
same,Potency,[6],9.92 µM (active) and 19.5 µM (active)
same,activity change,[8]; at 70.3 µM (top of the series),-11.5% (inactive)
same,activity change,[8]; at 95 µM (top of the series),-10.5% (inactive)
same,Potency,[9],8.77 µM (active) and 8.63 µM (active)
CS(=O)(=O)NC(=O)c1cc(Oc2ccc(C(F)(F)F)cc2Cl)ccc1[N+](=O)[O-],Potency,[1],inactive
same,Potency,[3],inactive
same,Potency,[10],inactive
same,Potency,[4],inactive
same,Potency,[5],inactive
Clc1cccc(Cl)c1,Potency,[1],inactive
same,Potency,[3],inactive
same,Potency,[10],inactive
same,Potency,[4],inactive
same,Potency,[5],inactive
O=C1Nc2ccc(Cl)cc2C(c2ccccc2)=NC1O (stereo not given),Potency,[1],inactive
same,Potency,[4],inactive
same,Potency,[5],inactive
CN(C)c1ccccc1,Potency,[1],inactive
same,Potency,[3],inactive
same,Potency,[10],inactive
same,Potency,[4],inactive
same,Potency,[5],inactive
CCNc1nc(Cl)nc(NC(C)(C)C#N)n1,Potency,[1],inactive
same,Potency,[3],inactive
same,Potency,[10],inactive
same,Potency,[4],inactive
same,Potency,[5],inactive
C[N+](C)(C)CC(=O)O,Potency,[1],inactive
same,Potency,[3],inactive
same,Potency,[4],inactive
same,Potency,[5],inactive
Clc1cccc(C(Cl)(Cl)Cl)n1,Potency,[1],inactive
same,Potency,[3],inactive
same,Potency,[4],inactive
same,Potency,[6],inactive
same,Potency,[7],inactive
same,activity change,[8]; at 70.3 µM (top of the series),0.42% (inactive) and 1.19% (inactive)
same,Potency,[5],inactive
same,Potency,[9],inactive
c1ccc2c(c1)Nc1ccccc1S2,Potency,[1],inactive
same,Potency,[10],40.9 µM (active)
same,Potency,[4],inactive
same,Potency,[5],inactive
CCN(CC)C(=O)C(C)Oc1cccc2ccccc12 (stereo not given),Potency,[1],inactive
same,Potency,[3],54.9 µM (active) and 17.2 µM (active)
same,Potency,[10],17.2 µM (active)
same,Potency,[5],inactive
COc1ccc(C=O)cc1OC,Potency,[1],inactive
same,Potency,[3],inactive
same,Potency,[4],inactive
N#Cc1nn(-c2c(Cl)cc(C(F)(F)F)cc2Cl)c(N)c1S(=O)C(F)(F)F (stereo not given),Potency,[1],inactive
same,Potency,[3],10.6 µM (active) and 3.88 µM (active)
same,Potency,[4],15.6 µM (active)
same,Potency,[6],23.9 µM (active)
same,Potency,[7],inactive
same,activity change,[8]; at 70.3 µM (top of the series),-9.74% (inactive)
same,activity change,[8]; at 95 µM (top of the series),-12% (inactive)
same,Potency,[9],17.3 µM (active)
CC(O)CN(CC(C)O)CC(C)O (stereo not given),Potency,[1],inactive
same,Potency,[3],inactive
same,Potency,[10],inactive
same,Potency,[4],inactive
same,Potency,[5],inactive
O=C1CCCO1,Potency,[1],inactive
same,Potency,[3],inactive
same,Potency,[10],inactive
same,Potency,[4],inactive
same,Potency,[6],inactive
same,Potency,[7],inactive
same,activity change,[8]; at 70.3 µM (top of the series),-2.47% (inactive) and -0.181% (inactive)
same,Potency,[9],inactive
Cl,Potency,[1],inactive
same,Potency,[3],inactive and 48.6 µM (active)
same,Potency,[4],inactive

# — PubChem BioAssay (Tox21)
